Measured values taken from PubChem BioAssay AID1159580 (chemical genetic matrix, 2015).
“And” between values parts separate entries of the source, which are not always exact repeats. Equal entries are not always repeated. The whole screen tested about 5,500 compounds, of which about 2,000 (36%) were called active. Roughly 18% stayed inconclusive and do not appear here. No stated cut-off is given here; in the data, active means normalized growth mostly below about 0.91 (no sharp cut-off); inconclusive means no clear call, values can overlap the other calls; inactive means mostly above about 0.92. The list shows a part of the results.

Assay: chemical genetic growth profiling, strain panel (AID 1159580);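 further: tested at 20 µM; growth read once vehicle control cultures reached saturation at 30 °C; 1 = growth at the plate median or of vehicle wells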
Details: S. cerevisiae deletion strains, growth OD

Measured: normalized growth

O=C(O)C1=C[C@@H](O)[C@@H](O)[C@H](O)C1
inactive: locus YAL013W, strain DEP1, stronger effect = lower value 1.02 | locus YAL021C, strain ccr4, stronger effect = lower value 1 | locus YAL026C, strain drs2, stronger effect = lower value 0.978 | locus YAL030W, strain snc1, stronger effect = lower value 0.969 | locus YBL061C, strain skt5, stronger effect = lower value 0.974 | locus YBR009C, strain hhf1, stronger effect = lower value 0.988 | locus YBR021W, strain FUR4, stronger effect = lower value 1.02 | locus YBR023C, strain chs3, stronger effect = lower value 0.988 | locus YBR171W, strain sec66, stronger effect = lower value 0.985 | locus YBR229C, strain ROT2, stronger effect = lower value 1.01 | locus YBR231C, strain swc5, stronger effect = lower value 0.98 | locus YBR279W, strain paf1, stronger effect = lower value 0.977 | locus YCL011C, strain gbp2, stronger effect = lower value 0.99 | locus YCL016C, strain dcc1, stronger effect = lower value 0.987 | locus YCL029C, strain bik1, stronger effect = lower value 1.01 | locus YCL061C, strain MRC1, stronger effect = lower value 0.989 | locus YCL069W, strain vba3, stronger effect = lower value 0.977 | locus YCR088W, strain abp1, stronger effect = lower value 0.974 | locus YDL005C, strain med2, stronger effect = lower value 0.976 | locus YDL035C, strain GPR1, stronger effect = lower value 1.04 | locus YDL040C, strain nat1, stronger effect = lower value 0.987 | locus YDL074C, strain BRE1, stronger effect = lower value 1.07 | locus YDL101C, strain DUN1, stronger effect = lower value 1.03 | locus YDL134C, strain PPH21, stronger effect = lower value 0.999 | locus YDL185W, strain tfp1, stronger effect = lower value 1.01 | locus YDL192W, strain arf1, stronger effect = lower value 1.02 | locus YDR001C, strain nth1, stronger effect = lower value 0.975 | locus YDR069C, strain doa4, stronger effect = lower value 0.97 | locus YDR101C, strain arx1, stronger effect = lower value 1.04 | locus YDR137W, strain rgp1, stronger effect = lower value 0.977 | locus YDR150W, strain NUM1, stronger effect = lower value 1.02 | locus YDR159W, strain sac3, stronger effect = lower value 0.979 | locus YDR162C, strain NBP2, stronger effect = lower value 1.01 | locus YDR195W, strain ref2 0.946 | locus YDR297W, strain sur2, stronger effect = lower value 0.963 | locus YDR318W, strain mcm21, stronger effect = lower value 0.999 | locus YDR334W, strain swr1, stronger effect = lower value 0.966 | locus YDR335W, strain msn5, stronger effect = lower value 0.976 | locus YDR388W, stronger effect = lower value 1.01 | locus YDR392W, strain spt3, stronger effect = lower value 1.04 | locus YDR502C, strain sam2, stronger effect = lower value 1.01 | locus YEL003W, strain gim4, stronger effect = lower value 0.979 | locus YEL037C, strain rad23, stronger effect = lower value 0.971 | locus YEL061C, strain CIN8 (second series), stronger effect = lower value 0.973 | locus YEL061C, strain CIN8, stronger effect = lower value 1.01 | locus YER015W, strain faa2, stronger effect = lower value 0.988 | locus YER016W, strain bim1, stronger effect = lower value 0.977 | locus YER110C, stronger effect = lower value 1.01 | locus YER111C, strain swi4, stronger effect = lower value 0.967 | locus YER155C, strain BEM2 (second series), stronger effect = lower value 0.958 | locus YER155C, strain BEM2, stronger effect = lower value 1.01 | locus YER167W, strain BCK2, stronger effect = lower value 1.01 | locus YFR010W, strain ubp6, stronger effect = lower value 0.964 | locus YGL078C, strain dbp3, stronger effect = lower value 1.01 | locus YGL086W, strain mad1, stronger effect = lower value 1.07 | locus YGL167C, strain pmr1, stronger effect = lower value 0.977 | locus YGL173C, strain kem1, stronger effect = lower value 0.974 | locus YGL227W, strain vid30, stronger effect = lower value 0.986 | locus YGL240W, strain doc1, stronger effect = lower value 0.988 | locus YGL248W, strain PDE1, stronger effect = lower value 1.03 | locus YGL253W, strain hxk2, stronger effect = lower value 0.984 | locus YGR135W, strain pre9, stronger effect = lower value 1.02 | locus YGR252W, strain gcn5, stronger effect = lower value 0.931 | locus YHR013C, strain ard1, stronger effect = lower value 0.949 | locus YHR027C, strain rpn1, stronger effect = lower value 0.968 | locus YHR030C, strain SLT2, stronger effect = lower value 1.01 and 0.984 | locus YHR079C, strain IRE1 (second series), stronger effect = lower value 1.01 | locus YHR079C, strain IRE1, stronger effect = lower value 0.972 | locus YHR094C, strain hxt1, stronger effect = lower value 0.993 | locus YHR129C, strain ARP1, stronger effect = lower value 1.02 | locus YHR142W, strain chs7, stronger effect = lower value 0.995 | locus YHR200W, strain rpn10, stronger effect = lower value 0.996 | locus YIL066C, strain RNR3, stronger effect = lower value 1.02 | locus YIL073C, strain SPO22, stronger effect = lower value 1.08 | locus YIL125W, strain kgd1, stronger effect = lower value 1.03 | locus YIR030C, strain dcg1, stronger effect = lower value 0.999 | locus YJL092W, strain hpr5, stronger effect = lower value 0.976 | locus YJL095W, strain BCK1 (second series), stronger effect = lower value 0.978 | locus YJL095W, strain BCK1, stronger effect = lower value 1.04 and 0.998 | locus YJL115W, strain asf1, stronger effect = lower value 0.952 | locus YJL129C, strain trk1, stronger effect = lower value 0.981 | locus YJL134W, strain LCB3, stronger effect = lower value 1.01 | locus YJL154C, strain vps35, stronger effect = lower value 0.983 | locus YJL164C, strain tpk1, stronger effect = lower value 0.981 | locus YJL166W, strain qcr8, stronger effect = lower value 0.974 | locus YJL168C, strain set2, stronger effect = lower value 1.01 | locus YJL187C, strain SWE1 (second series), stronger effect = lower value 1.04 | locus YJL187C, strain SWE1, stronger effect = lower value 0.976
